High-throughput results (PubChem)
This is a sample that favours compounds with a hit; in the whole collection about 6.2% have one here.
Mot1-301 SUMO: yeast Mot1-301 growth rescue at high temperature, primary screen, SUMOylation pathway inhibitor project, S. cerevisiae, ATP luminescence, 38.5C; AID 2716, 2010; hit rate 1% among 320,000; S. cerevisiae Mot1-301 growth rescue; percent above DMSO median, 100 means doubled; growth rescue, % at 18.8 µM;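 active = every valid replicate shows activation above 250% relative to neutral control wells; inactive = the rest, any valid replicate at or below 250%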;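 note: OY570 slx delta 5 strain wells were the positive control but not used for scaling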
NR3A LBD binder: binders of NR3A ligand-binding domain, primary screen, biophysical, differential scanning fluorimetry, uHTS | Glutamate receptor ionotropic, NMDA 3A (GRIN3A) ligand-binding domain | NR3A LBD differential scanning fluorimetry, Tm shift; 0% = protein alone, 100% = glycine-bound protein | Tm shift relative to glycine control, % at 25 µM | hit rate 2.5% among 340,000 | AID 1259313, 2017;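 active = melting temperature shift of at least 10% of the positive control shift, at one fixed dose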
AI-2 QS mod: Vibrio harveyi AI-2 quorum sensing modulators, primary screen, JMH597 strain, luminescence/OD600 ratio | Vibrio harveyi JMH597 AI-2 luminescence/OD600 ratio, 9 h; hits give low values; strain lacks LuxN and CqsS sensors; 0 = neutral-control median | activity change, % at 7.5 µM | hit rate 0.4% among 300,000 | AID 2094, 2009; in the data active = activity change below about -75%, passing the limit was not always enough;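 note: luminescence divided by OD600 gain over 9 h not by final OD600 alone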
H9c2 protect: cardioprotection against H2O2-induced cell death, primary screen, uHTS, H9c2 cells, ATPLite luminescence. protection from H2O2 cell death, % at 20 µM. H9c2 cardiomyocytes, H2O2 injury protection, 2 h. hit rate 0.63% among 360,000. AID 588492, 2011;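 active = compounds giving at least 50% protection of heart cells from peroxide-induced death in the single-dose screen, raw or plate-pattern-corrected value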;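 note: 0% = DMSO wells with peroxide and 100% = DMSO wells without peroxide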
NTR1 agonist: agonists of human NTR1, primary screen, imaging, U2OS cells, beta-arrestin-GFP, high content | NTR1-U2OS beta-arrestin-GFP spot imaging, agonist mode | activation, % at 20 µM | hit rate 0.17% among 330,000 | AID 493036, 2011;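 active = activation at or above 40% of the spot to cytoplasm intensity ratio, with at least 20 cells analyzed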;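 note: 0% = DMSO without peptide and 100% = 100 nM NTR1 peptide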
Target sequence (P30989 whole entry, looked up): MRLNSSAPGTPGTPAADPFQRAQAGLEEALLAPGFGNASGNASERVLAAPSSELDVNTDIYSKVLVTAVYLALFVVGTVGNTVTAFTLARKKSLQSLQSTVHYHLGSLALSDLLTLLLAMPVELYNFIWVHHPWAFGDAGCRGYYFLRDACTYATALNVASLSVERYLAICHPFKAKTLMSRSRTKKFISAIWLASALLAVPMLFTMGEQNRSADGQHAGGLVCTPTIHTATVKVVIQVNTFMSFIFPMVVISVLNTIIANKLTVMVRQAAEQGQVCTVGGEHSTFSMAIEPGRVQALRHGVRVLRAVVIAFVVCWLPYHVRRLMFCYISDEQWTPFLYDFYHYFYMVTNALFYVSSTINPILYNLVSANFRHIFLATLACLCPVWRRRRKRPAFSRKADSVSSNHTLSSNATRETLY
AHR activator: AHR activators, primary screen, cell-based, luminescence, luciferase reporter, human. hit rate 2.5% among 320,000. Aryl hydrocarbon receptor (Homo sapiens), P35869. AHR-responsive luciferase reporter cells. activation, % at 5 µM; in the data active = activation above about 47%;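 note: 0% = vehicle wells and 100% = reference agonist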
* = called active by the depositor.

`COc1ccc(S(=O)(=O)N[C@@H](C)C(=O)OCC(=O)Nc2cc3oc4ccccc4c3cc2OC)cc1` gave Mot1-301 SUMO 7, NR3A LBD binder 25*, AI-2 QS mod 28, H9c2 protect -15, NTR1 agonist 5 and AHR activator 34.
COc1ccc2nc(Nc3nc(C)c(C(C)=O)s3)sc2c1 was read as Mot1-301 SUMO -8, NR3A LBD binder 11*, AI-2 QS mod 9, H9c2 protect -20, NTR1 agonist 4 and AHR activator 4.
Screening Cc1ccc(C)c(N2CCN(C(=O)CCc3nc(-c4ccccc4)no3)CC2)c1 returned NR3A LBD binder 15*, H9c2 protect 1 and NTR1 agonist 6.
Screening O=C(N/N=C/c1cccc2ccccc12)c1cc2ccccc2o1 returned NR3A LBD binder 18*, AI-2 QS mod 14, H9c2 protect 8 and NTR1 agonist 5.
Screening CCCCN1CC(COCc2ccccc2)Oc2ccccc2S1(=O)=O (centres undefined) returned NR3A LBD binder 17*, H9c2 protect -18 and NTR1 agonist 2.
Cc1ccc(Sc2ncccc2C(=O)O)c(C)c1 was read as Mot1-301 SUMO 16, NR3A LBD binder -1, AI-2 QS mod -88*, H9c2 protect 4, NTR1 agonist 1 and AHR activator 1.
ONC(=Nc1ccccc1Cl)c1c(F)cccc1F was read as Mot1-301 SUMO 22, NR3A LBD binder -4, AI-2 QS mod -32, H9c2 protect -5, NTR1 agonist 1 and AHR activator 2.
Screening O=C1[C@H](Cc2ccccc2)NCCCC[C@@H](c2ccc(Cl)cc2)N1Cc1ccc(Cl)cc1 returned NR3A LBD binder -19 and H9c2 protect 4.
Screening COc1cccc(CCNC(=O)CC2C(=O)NCCN2CC(C)(C)C)c1 (centres undefined) returned Mot1-301 SUMO 551*, NR3A LBD binder -2, AI-2 QS mod 17, H9c2 protect 5, NTR1 agonist 1 and AHR activator 3.
For CC1CC(C)CN(CCCNS(=O)(=O)c2ccc3c(c2)oc(=O)n3C)C1 (centres undefined) the results were Mot1-301 SUMO -17, NR3A LBD binder 5, AI-2 QS mod 14, H9c2 protect 2 and NTR1 agonist -2.
Screening CCN(CC)CCCNC(=O)c1cc2c(-c3ccc(Cl)cc3)nn(C)c2s1 returned Mot1-301 SUMO -4, NR3A LBD binder 0, AI-2 QS mod 20, H9c2 protect -1, NTR1 agonist 7 and AHR activator 54*.
Screening C[C@H](CO)N1C[C@H](C)[C@@H](CN(C)Cc2ccc(F)cc2)Oc2ncc(Br)cc2C1=O returned H9c2 protect 11.
`O=C(Nc1cc(S(=O)(=O)N2CCCCC2)ccc1Cl)c1ccncc1` gave Mot1-301 SUMO 12, NR3A LBD binder -3, H9c2 protect 1, NTR1 agonist 6 and AHR activator -1.
Screening CN1CCN(C(=O)C2CCC(=O)N(Cc3cccc(C(F)(F)F)c3)C2)CC1 (centres undefined) returned Mot1-301 SUMO 6, NR3A LBD binder -1, AI-2 QS mod 0, H9c2 protect 6, NTR1 agonist -1 and AHR activator -3.
For Cn1ncc(Cl)c1C(=O)Nc1cc(C(F)(F)F)ccc1F the results were Mot1-301 SUMO 25, NR3A LBD binder 0, AI-2 QS mod 10, H9c2 protect -3, NTR1 agonist -3 and AHR activator 78*.
Nc1n[nH]c(N)c1N=Nc1ccc(Cl)cc1Cl was read as Mot1-301 SUMO -6, NR3A LBD binder 20*, AI-2 QS mod 6, H9c2 protect -5, NTR1 agonist -1 and AHR activator -6.
O=[N+]([O-])c1ccc(N=Nc2c(O)[nH]c3ccc(F)cc23)cc1 was read as Mot1-301 SUMO 14, NR3A LBD binder 19*, AI-2 QS mod -19, H9c2 protect -10, NTR1 agonist 11 and AHR activator -2.
`Cn1cnc(S(=O)(=O)N2CCCCC2c2cc(C(=O)NCc3ccc(F)cc3)no2)c1` (centres undefined) gave H9c2 protect -1.
For CCCC(=O)Nc1nnc([C@H]2C[C@H](O)[C@@H](CO)O2)s1 the results were H9c2 protect 5.
For O=C1Nc2c(c(=O)[nH]c(=O)n2-c2ccc(F)cc2)C1(NS(=O)(=O)c1ccccc1)C(F)(F)F (centres undefined) the results were Mot1-301 SUMO -14, NR3A LBD binder -1, AI-2 QS mod 18, H9c2 protect 10, NTR1 agonist 2 and AHR activator 1.
Screening O=C(Cc1c(F)cccc1Cl)NNC(=O)Nc1ccc2c(c1)OCO2 returned Mot1-301 SUMO 2, NR3A LBD binder -1, AI-2 QS mod 17, H9c2 protect 3, NTR1 agonist 0 and AHR activator 53*.
Screening N#CC1c2ccccc2-c2ccccc2N1C(=O)c1ccccc1 (centres undefined) returned H9c2 protect -8.
Cc1ccc(CNC(=O)c2oc3ccc(S(=O)(=O)N4CCOCC4)cc3c2C)cc1 was read as Mot1-301 SUMO -4, NR3A LBD binder -32, AI-2 QS mod 9, H9c2 protect 51*, NTR1 agonist 4 and AHR activator 1.
CN1CC=C2C(C#N)=C(N)C(C#N)(C#N)[C@H](c3cccs3)[C@H]2C1 was read as Mot1-301 SUMO -15, NR3A LBD binder -1, AI-2 QS mod 9, H9c2 protect 5 and AHR activator 11.
Screening COc1cccc(-c2nn(C)c3sc(C(=O)NCc4ccc5c(c4)OCO5)cc23)c1 returned Mot1-301 SUMO -1, NR3A LBD binder -6, AI-2 QS mod 17, H9c2 protect 13, NTR1 agonist 2 and AHR activator 50*.
